Screening data (PubChem BioAssay)
ALDH1A1 block: inhibitors of human aldehyde dehydrogenase 1A1 | P00352 | Purified ALDH1A1, NADH fluorescence, propionaldehyde substrate | Potency, µM (series often up to 75.3 µM), hits mostly inhibitors | 220,000 compounds, 7.3% hits; active = well fitted inhibition curve with a large enough effect, not every such curve was filed as active; inconclusive = small, poorly fitted or top-dose-only effect, or another doubt; inactive = no such curve, though single readings can be large or run the other way
Target sequence (P00352 whole entry, looked up): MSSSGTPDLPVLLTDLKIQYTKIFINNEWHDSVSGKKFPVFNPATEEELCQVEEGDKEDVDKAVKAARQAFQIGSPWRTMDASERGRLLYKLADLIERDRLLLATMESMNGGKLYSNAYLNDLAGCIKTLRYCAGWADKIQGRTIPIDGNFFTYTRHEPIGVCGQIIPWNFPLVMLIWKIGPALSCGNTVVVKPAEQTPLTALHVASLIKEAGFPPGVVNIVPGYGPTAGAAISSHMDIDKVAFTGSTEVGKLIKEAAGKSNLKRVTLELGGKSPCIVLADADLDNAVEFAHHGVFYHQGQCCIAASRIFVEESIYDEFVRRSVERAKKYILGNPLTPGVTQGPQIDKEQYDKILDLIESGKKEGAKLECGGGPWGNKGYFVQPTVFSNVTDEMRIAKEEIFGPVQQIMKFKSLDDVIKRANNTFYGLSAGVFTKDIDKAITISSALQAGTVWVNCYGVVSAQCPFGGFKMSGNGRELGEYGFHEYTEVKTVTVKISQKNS
NPSR antagonist: blocks cAMP signaling of the human neuropeptide S receptor | 220,000 compounds, 1% hits | AID 1461 | Potency, µM (titrated, usually from 38.3 µM), most hits filed as inhibitors | Q6W5P4 | CHO-NPSR cells, cAMP TR-FRET, antagonist mode; note: nearly all actives have a fitted effect of over 50% in size
HPGD block: inhibitors of human 15-hydroxyprostaglandin dehydrogenase (HPGD) | Potency, µM, usual class: inhibitors | 150,000 compounds, 4.3% hits | purified HPGD, NADH fluorescence kinetic, PGE2 substrate | AID 894; active = well fitted inhibition curve with a large enough effect, not every such curve was filed as active; inconclusive = small, poorly fitted or top-dose-only effect, or another doubt; inactive = no such curve, though single readings can be large or run the other way
Target sequence (P15428 whole entry, looked up): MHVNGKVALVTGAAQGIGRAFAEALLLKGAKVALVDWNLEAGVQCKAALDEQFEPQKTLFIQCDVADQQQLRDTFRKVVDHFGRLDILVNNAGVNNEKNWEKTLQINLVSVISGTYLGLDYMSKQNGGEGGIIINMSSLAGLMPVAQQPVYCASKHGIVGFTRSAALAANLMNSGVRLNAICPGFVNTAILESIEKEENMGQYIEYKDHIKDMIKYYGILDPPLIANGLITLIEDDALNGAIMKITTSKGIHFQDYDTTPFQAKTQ
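20 nM HPGD preincubated 15 min at room temperature with compound in 50 mM Tris-HCl pH 8, 0.01% Tween 20. Started with 1 mM NAD+ and 30 uM prostaglandin E2; NADH fluorescence (360/450 nm) read 5 times over 30-s intervals, last minus first.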
IMPase inh: cell-permeable inhibitors of inositol monophosphatase (IMPase). AID 901. inhibition (IP1 accumulation), % at 46.1 µM. CHO-M1 cells, IP1 accumulation, HTRF TR-FRET ratio. P97697. 120,000 tested, under 10 active; active = well fitted curve in the direction sought with a large enough effect in the signal ratio, not every such curve was filed as active; inconclusive = small, poorly fitted or top-dose-only effect, or a change in a side signal; inactive = no such curve, though single readings can be large or run the other way; the % refers to the signal ratio;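 note: cells stimulated with carbachol in lithium chloride buffer; higher means more IMPase inhibition seen as more IP1 and lower FRET ratio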
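Carbachol-driven Gq signalling in CHO-M1 cells (2000/well) generates IP1. Compounds that block IMPase raise IP1 and so reduce the FRET signal from Eu-anti-IP1 and d2-IP1 after a 10 min room-temperature lysis.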
IMPase Li inh: cell-permeable IMPase inhibitors with lithium potentiation; CHO-M1 cells, IP1 TR-FRET (IP-One), carbachol + lithium; Potency, µM (titrated, usually from 59.4 µM), hits mostly inhibitors; 210,000 compounds, 0.35% hits; AID 1457;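 note: IP1 builds up when IMPase is blocked and the TR-FRET signal falls; nearly all actives have a fitted effect of over 50% in size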
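Steps: plate 2000 CHO-M1 cells per well and culture 16–30 h; add compound and lithium; incubate 30 min, 37C; add d2-IP1 tracer and Eu cryptate anti-IP1 antibody in lysis buffer; read after 10 min at room temperature.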
12-hLO inh: 12-hLO (ALOX12) enzyme inhibition | P18054 | purified 12-hLO, xylenol orange hydroperoxide absorbance | Potency, µM (highest dose often 57.1 µM), most hits filed as inhibitors | 150,000 compounds, 0.12% hits | AID 1452; note: nearly all actives have a fitted effect of over 55% in size
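Hydroperoxide formation by human 12-lipoxygenase from 40 uM arachidonic acid was followed colorimetrically via ferric-xylenol orange complex, using the 573/405 nm absorbance ratio. Enzyme concentration was 150 nM, with 30 min reaction at room temperature.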
Of the large screens only hits and unclear results are named; the others gave an inactive call. This is a sample that favours compounds with a hit; in the whole collection about 8.9% have one here. Unless noted, calls come from the whole dose curve; as a rule, active = well fitted curve in the direction sought with a large enough effect; inconclusive = small, poorly fitted or top-dose-only effect, or another doubt; inactive = no such curve, though single readings can be large; an effect the other way counts as inactive or inconclusive.

O=C(CSc1nc(-c2ccc(F)cc2)cs1)N1CCN(C(=O)c2ccco2)CC1	ALDH1A1 block 14µM, HPGD block inconclusive
CCOC(=O)c1c(-c2cccs2)csc1N	ALDH1A1 block inconclusive (no result: HPGD block, IMPase inh, 12-hLO inh)
CN(C)c1ccc(-c2cc(-n3ccnc3)ncn2)cc1	ALDH1A1 block inconclusive, HPGD block inconclusive (no result: NPSR antagonist, IMPase inh)
CC(C)c1ccc(C2CC(=O)N3CN(C)CSC3=C2C#N)cc1 (stereo not drawn)	ALDH1A1 block 3.5µM, HPGD block 14µM
CC(C)=CC(=O)Nc1ccccc1C(N)=O	none
COc1cc(NC(=S)N2CCN(C)CC2)c(OC)cc1Cl	none (no result: HPGD block, IMPase inh, 12-hLO inh)
S=C([S-])NCCNC(=S)[S-].[Zn+2]	ALDH1A1 block 11µM, HPGD block 10µM (no result: NPSR antagonist, IMPase inh)
C/C(CCN1CCCCc2nc(C)c(C)cc21)=N\O[C@@H](C)CN1CCCCc2nc(C)c(C)cc21	none (no result: IMPase inh)
C#CC(C)(CC)NC(=O)c1cc2nc(C3CC3)cc(C(F)(F)F)n2n1 (stereo not drawn)	none (no result: HPGD block, IMPase inh, 12-hLO inh)
CC1(C)CC(=O)C=C(NCc2ccc(C(=O)O)cc2)C1	none (no result: ALDH1A1 block, HPGD block, IMPase inh, IMPase Li inh, 12-hLO inh)
CCCCCCCCOC(=O)CCc1c(C)[nH]c(=S)[nH]c1=O	ALDH1A1 block 2µM
Cc1ccc(C2C(C#N)=C(N)SC(N)=C2C#N)c(C)c1	ALDH1A1 block inconclusive, HPGD block inconclusive, IMPase Li inh 7.94µM, 12-hLO inh inconclusive
O=C(CCc1nc(-c2ccccc2F)no1)NCCc1ccccc1Cl	ALDH1A1 block inconclusive
CN(C)C(=O)c1ccc(-c2cc(-n3ccnc3)ncn2)cc1	none (no result: NPSR antagonist, HPGD block, IMPase inh, 12-hLO inh)
CS(=O)(=O)N(CC(N)=O)c1ccc2c(c1)OCO2	none
CCCNC(=O)c1nnsc1S(=O)(=O)c1ccc(Cl)cc1	ALDH1A1 block 20µM, NPSR antagonist inconclusive (no result: HPGD block, IMPase inh, 12-hLO inh)
CCS(=O)(=O)c1ccc(O)c(NC(=O)Nc2ccccc2OC)c1	none (no result: ALDH1A1 block, HPGD block, IMPase inh, IMPase Li inh, 12-hLO inh)
CCCCCOC(=O)CSc1nc2c(c(=O)[nH]c(=O)n2C)n1CCc1ccccc1	ALDH1A1 block 25µM, HPGD block 25µM
NNC(=O)c1ccc(-c2cccc([N+](=O)[O-])c2)o1	ALDH1A1 block 7.1µM (no result: HPGD block, IMPase inh, 12-hLO inh)
CS(=O)(=O)N1CCN(c2ccc(NC(=O)Cc3ccccc3)cc2)CC1	none
Cc1ccc(-n2c(SCCN)nnc2-c2cccc(C)c2)cc1	none (no result: ALDH1A1 block, HPGD block, IMPase inh, IMPase Li inh, 12-hLO inh)
CC1CCN(c2cc(C#N)c(C#N)cc2[N+](=O)[O-])CC1	none
O=C(O)CNc1nc(-c2ccccc2)c2cc([N+](=O)[O-])ccc2n1	ALDH1A1 block 17.8µM
CN(C)/C=N/C(=S)Nc1ccc(Br)cc1F	ALDH1A1 block 22µM, 12-hLO inh inconclusive
N#CCc1ccc(Oc2ccc([N+](=O)[O-])cn2)cc1	none (no result: HPGD block, IMPase inh, IMPase Li inh, 12-hLO inh)
COc1ccc(N/C=C(\C(C)=O)c2ccc(OC)c(OC)c2)cc1OC	none (no result: HPGD block, IMPase inh, 12-hLO inh)
O=[N+]([O-])c1ccc2nc(NCCCO)nc(-c3ccccc3)c2c1	HPGD block 14.1µM (no result: IMPase inh)
N#C[C@H]1[C@H](c2ccccc2)[C@](C#N)(C(=O)c2ccccc2)[C@@H]2C=Cc3ccccc3N21	ALDH1A1 block inconclusive, NPSR antagonist inconclusive, HPGD block inconclusive
Cc1[nH]nc(SCC(=O)N2CCCC2)c1[N+](=O)[O-]	none (no result: HPGD block, IMPase inh, 12-hLO inh)
C=CCOc1cccc(C2C(C(=O)c3ccco3)=C(O)C(=O)N2Cc2ccncc2)c1 (stereo not drawn)	ALDH1A1 block inconclusive
CCCCSc1cc(=O)n(-c2ccccc2)nc1C(=O)OCC	ALDH1A1 block inconclusive
O=C(Nc1cc(-c2ccccc2)[nH]n1)c1ccccc1	none (no result: ALDH1A1 block, HPGD block, IMPase inh, IMPase Li inh, 12-hLO inh)
Cc1c(C(=O)NNC(=S)Nc2cccc(Cl)c2)nnn1-c1ccccc1	ALDH1A1 block 11µM (no result: IMPase inh)
S=C(NCc1cccnc1)Nc1ccc(Cl)c(Cl)c1	ALDH1A1 block inconclusive, HPGD block 14µM
c1ccc(Cn2cnc3ccccc32)cc1	none
CCC(CC)C(=O)N=C1SC2CS(=O)(=O)CC2N1CCc1ccc(OC)c(OC)c1 (stereo not drawn)	none (no result: ALDH1A1 block, HPGD block, IMPase inh, IMPase Li inh, 12-hLO inh)
CCCc1cc(C(=O)Nc2sc(C)c(CC)c2C#N)no1	ALDH1A1 block 28.2µM
O=C(O)CCSc1nnc(-c2ccncc2)n1-c1ccccc1	IMPase inh inconclusive
COc1ccc(Br)cc1C1CC(=O)N2CN(C)CSC2=C1C#N (stereo not drawn)	ALDH1A1 block 7.1µM, HPGD block 13µM
COc1cc(NC(=O)Cn2c(C)cc3ccccc3c2=O)cc(OC)c1OC	ALDH1A1 block inconclusive, NPSR antagonist inconclusive, IMPase inh inconclusive, IMPase Li inh 25µM
CCOc1ccccc1C1C(C(N)=O)=C(C)Nc2nc(-c3cccc(C)c3)nn21 (stereo not drawn)	ALDH1A1 block 20µM, NPSR antagonist inconclusive
NC(N)=NC[C@@H]1CCCCCCN1	none (no result: NPSR antagonist, IMPase inh)
CC(C)(C)Sc1ccc(N)nc1	none
N#CC(C#N)=Cc1ccc(NC(=O)c2ccc(Br)cc2)cc1	none (no result: ALDH1A1 block, HPGD block, IMPase inh, IMPase Li inh, 12-hLO inh)
COc1ccc(C(=O)CN2C(=O)C(C)(C)Oc3ccc(C(=O)N4CCCCCC4)cc32)cc1	NPSR antagonist inconclusive, HPGD block 8.9µM
COc1cccc(NC(=O)c2cnsn2)c1	none
COc1ccc(-c2nc(CS(=O)CC(=O)NCc3cccnc3)c(C)o2)cc1 (stereo not drawn)	ALDH1A1 block inconclusive
CC(C)c1ccc(-n2c(-c3ccccc3)c[n+]3c2CCc2ccccc2-3)cc1	ALDH1A1 block inconclusive, NPSR antagonist 10µM (no result: HPGD block, IMPase inh, 12-hLO inh)
Cc1ccc(SCCNC(=O)c2ccccc2C)cc1	HPGD block 16µM
Cc1cccc(OCc2n[nH]c(=S)n2C2CCCCC2)c1	ALDH1A1 block inconclusive, HPGD block 10µM
Cc1cc(C(=O)NCc2ccccc2F)cs1	HPGD block 16µM
CCCCNC(=O)N1CCN(C(=O)C2CCCO2)CC1 (stereo not drawn)	none (no result: HPGD block, IMPase inh, 12-hLO inh)
O=C(Nc1ccccc1)c1nsnc1C(=O)Nc1ccccc1	none (no result: HPGD block, IMPase inh, 12-hLO inh)
CC(=O)c1c(C)[nH]c(C(=O)N2CCc3ccccc3C2)c1C	HPGD block 18µM
CCOP(=O)(c1ccccc1)c1nc(-c2ccccc2C)oc1N1CCCCC1 (stereo not drawn)	NPSR antagonist 10µM
O=C1OC(c2ccc(Cl)cc2)/C(=C(/O)c2ccccc2)C1=O (stereo not drawn)	ALDH1A1 block 7.9µM
COc1ccc(NS(=O)(=O)c2cc(OC)ccc2NC(=O)c2cc(C)oc2C)cc1	ALDH1A1 block 3.2µM, 12-hLO inh inconclusive
OCCSCc1cc(Cl)cc(Cl)c1O	none (no result: NPSR antagonist, IMPase inh)
